# A selection: hits, their analogues and other compounds. The true share with any hit is near 11%.
# VDR inh: Inhibitors of the vitamin D receptor (VDR): qHTS. actives 0.93% (n = 400,000). Potency, µM, inactives show max response, negative = inhibition, most hits filed as inhibitors. VDR-SRC2-3 peptide fluorescence polarization, 2 h. AID 504847, 2011. Vitamin D3 receptor (Homo sapiens), P11473; note: % is set by controls: 0 for no effect and ±100 for the full control effect
#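 FP read-out; VDR + SRC2-3 coactivator peptide; 23 nl compound by pintool; 2 h RT incubation; reagents held at 4 deg C, protected from light.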
# PLK1 PBD inh: qHTS for Inhibitors of PLK1-PDB (polo-like kinase 1 - polo-box domain): Primary Screen; Serine/threonine-protein kinase PLK1 (Homo sapiens), P53350; Plk1 PBD binding of FITC phosphopeptide, fluorescence polarization; Potency, µM, for the others: max response, negative = inhibition, usual class: inhibitors; actives 2.8% (n = 360,000); AID 720504, 2013; note: series mostly up to about 57 µM; % is set by controls: 0 for no effect and ±100 for the full control effect; nearly all actives have a fitted effect of over 65% in size
# HP1b chromo inh: HTS for Inhibitors of HP1-beta Chromodomain Interactions with Methylated Histone Tails | Chromobox protein homolog 1 (Homo sapiens), P83916 | AlphaScreen HP1-beta / biotin-H3K9me3 peptide binding | Potency, µM (series often up to 114 µM), for inactives: at the top dose activity change, negative = inhibition, most hits filed as inhibitors | actives 0.56% (n = 390,000) | AID 540317, 2011; note: nearly all actives have a fitted effect of over 70% in size
# Target sequence (P83916 whole entry, looked up): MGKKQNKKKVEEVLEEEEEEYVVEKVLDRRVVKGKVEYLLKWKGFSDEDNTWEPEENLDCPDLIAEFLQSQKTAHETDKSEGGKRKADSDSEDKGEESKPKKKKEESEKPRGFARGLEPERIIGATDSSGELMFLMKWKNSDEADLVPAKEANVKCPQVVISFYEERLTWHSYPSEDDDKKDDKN
#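 Compound inhibition of the preformed complex between 50 nM HP1-beta and 50 nM biotinylated H3K9me3 peptide was read by AlphaScreen. Buffer was PBS pH 7.4 with 0.01% Tween-20. Incubations ran 30 min at room temperature, with 10 ug/mL donor/acceptor beads.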
# BAZ2B block: qHTS Assay for Inhibitors of BAZ2B; Potency, µM (series often up to 114 µM), for inactives: at the highest dose activity change, negative = inhibition, most hits filed as inhibitors; Bromodomain adjacent to zinc finger domain protein 2B (Homo sapiens), Q9UIF8; AID 504333, 2011; AlphaScreen BAZ2B-H3K14Ac peptide displacement; actives 4.4% (n = 360,000); note: % is set by controls: 0 for no effect and ±100 for the full control effect; nearly all actives have a fitted effect of over 60% in size
#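 Protein-peptide AlphaScreen: BAZ2B 50 nM, b-H3K14Ac 50 nM, 1x PBS pH 7.4 + 0.01% Tween-20. Preincubation 30 min RT; cpd 30 min RT (top 110 uM); beads 20 min RT, light-protected.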
# G9a inh: qHTS Assay for Inhibitors of Histone Lysine Methyltransferase G9a; Potency, µM (series often up to 102 µM), for inactives: at the highest dose activity, negative = inhibition, hits mostly inhibitors; AID 504332, 2011; G9a H3K9 monomethylation, AlphaScreen, 2 h; Histone-lysine N-methyltransferase EHMT2 (Homo sapiens), Q96KQ7; actives 8.8% (n = 350,000); note: % is set by controls: 0 for no effect and ±100 for the full control effect; nearly all actives have a fitted effect of over 75% in size
# Target sequence (Q96KQ7 913-1193 limits assumed): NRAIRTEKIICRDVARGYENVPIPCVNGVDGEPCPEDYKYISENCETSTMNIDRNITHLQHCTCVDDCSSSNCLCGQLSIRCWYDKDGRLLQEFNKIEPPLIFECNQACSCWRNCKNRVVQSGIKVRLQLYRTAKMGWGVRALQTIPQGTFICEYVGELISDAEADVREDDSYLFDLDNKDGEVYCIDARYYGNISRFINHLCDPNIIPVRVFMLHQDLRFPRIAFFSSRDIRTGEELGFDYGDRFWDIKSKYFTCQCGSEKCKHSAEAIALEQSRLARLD
#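 AlphaScreen detection with an anti-monomethyl H3K9 antibody quantified product after a 2 h room-temperature reaction containing 500 nM biotinylated H3K9 peptide, 20 µM SAM and 20 nM enzyme, which had been preincubated 15 min with compound.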
# JMJD2A Tudor inh: qHTS Assay for Inhibitors of JMJD2A-Tudor Domain. AlphaScreen JMJD2A-Tudor / H3K4me3 peptide binding. Lysine-specific demethylase 4A (Homo sapiens), O75164. Potency, µM (doses to about 114 µM), inactives show at the top dose activity change, negative = inhibition, hits mostly inhibitors. AID 504339, 2011. actives 4.4% (n = 390,000); note: % is set by controls: 0 for no effect and ±100 for the full control effect; nearly all actives have a fitted effect of over 50% in size
# Starred values were filed as active, the others as inactive; ? = inconclusive; . = no result given; ! = repeats disagree; [ ] = another dose, or the depositor's remark. Calls come from the whole dose curve; as a rule, active = well fitted curve in the direction sought with a large enough effect; inconclusive = small, poorly fitted or top-dose-only effect, or another doubt; inactive = no such curve, though single readings can be large; an effect the other way counts as inactive or inconclusive. Potency is the fitted concentration of half-maximal effect.
SMILES,VDR inh,PLK1 PBD inh,HP1b chromo inh,BAZ2B block,G9a inh,JMJD2A Tudor inh
Cc1cc(-c2ccc(S(=O)(=O)Nc3cccc(Cl)c3C)cc2)on1,4%,.,12%,0%,-6%[59 µM],-10%
O=C(O)c1ccc(N=Nc2c(O)[nH]c3cc(Cl)ccc23)cc1,-3%,-5%,11%,-39%,23%[59 µM],-23%
CC(C)[C@@H]1Cc2[nH][nH]c(=O)c2[C@H](c2ccc(F)cc2)O1,.,24µM*,.,.,.,.
COC(=O)c1[nH]c(C)c(/C(O)=C2\C(=O)C(=O)N(CCN3CCOCC3)C2c2ccccc2OC)c1C (stereo not given),1%,-5%,18%,-3%,50µM*,50µM*
COc1cc(C(=S)N2CCOCC2)cc(OC)c1OC(=O)c1cccc(C)c1,-27%,-6%,-5%,-38%,?,?
NC(=S)NNC(=O)Nc1cccc(Cl)c1,-10%,-7%,26%,4%,8.9µM*,?
O=[N+]([O-])c1ccc(F)cc1F,2%,-5%,-1%,29%,5%[0.501 µM],-14%
COCCn1c(C)cc(C(=O)COC(=O)c2c(C)nn(Cc3ccccc3)c2C)c1C,10%,3%,?,?,79µM*,?
CC1(C(=O)NS(=O)(=O)C2CC2)CCN(C(=O)c2ccc3ccccc3n2)C1 (stereo not given),.,-15%,.,.,.,.
O=C(O)c1ccccc1SC1=NS(=O)(=O)c2ccccc21,.,.,.,.,.,-15%
CCCSc1nc(C)c(-c2csc(C(C#N)=C3CCCC3)n2)cc1C#N,6%,-4%,1%,20µM*,?,50µM*
N#Cc1cccc(NC(=O)CN2C(=O)NC(Cc3ccccc3)C2=O)c1 (stereo not given),-3%,0%,38%,3%,-5%[59 µM],3%
NC(=O)[C@@H]1CCCNc2c(F)cc([N+](=O)[O-])cc2C(=O)N[C@@H](CO)C(=O)NCC(=O)N1,-2%,2%,21%,-10%,?,-12%
O=C(c1ccc(Cl)c(Cl)c1)N1CCC(=O)N(C(CO)Cc2ccccc2)CC1 (stereo not given),?,27µM*,-22%,.,.,35µM*
O=C(COC(=O)c1cccnc1Cl)Nc1cc(S(=O)(=O)N2CCCCC2)ccc1Cl,6%,-8%,14%,-16%,?,-20%
CNC(=O)CN(c1ccc(Oc2ccccc2)cc1)S(=O)(=O)c1ccc(C)cc1,-13%,1%,30%,-6%,30%,-1%
CCOC(=O)c1cccc(NC(=O)C2CCN(S(=O)(=O)c3ccc4c(c3)oc(=O)n4C)CC2)c1,-27%,.,48%,-2%,0%[59 µM],-8%
CCCn1c(N2CCN(C(=O)Nc3ccc(Cl)cc3)CC2)nc2ccccc21,-9%,-8%,21%,7%,12%,100µM*
Cc1c(Cl)cccc1-n1c(CCC(=O)O)ccc1-c1cccs1,-8%,.,4%,-33%,?,-34%
CN(C)CCN1C(=O)C(O)=C(C(=O)c2cc3ccccc3o2)C1c1ccc(N(C)C)cc1 (stereo not given),3%,0%,20%,?,50µM*,?
COc1ccc(C(C(=O)NC2CCCC2)N(CCO)C(=O)Cn2nnc(-c3ccc(C)o3)n2)cc1OC (stereo not given),-12%,-11%,3%,-3%,28µM*,-17%
Cc1ccc(S(=O)(=O)N/N=C/c2c(F)cccc2Cl)cc1,-2%,?,34%,-3%,?,4%
COc1ccc(C(CNC(=O)C(Cc2ccccc2)NC(N)=O)N(C)C)cc1 (stereo not given),-10%,-13%,28%,-15%,40µM*,-10%
Cc1ccc2nc(/N=C(\N)NC(=O)N3c4ccccc4Sc4ccccc43)nc(C)c2c1,11%,9%,-12%,-33%,50µM*,-26%
Cc1ccccc1C(=O)NCCCNC(=O)c1ccccn1,-5%,-5%,24%,-28%,50µM*,-6%
SMILES,VDR inh,PLK1 PBD inh,HP1b chromo inh,BAZ2B block,G9a inh,JMJD2A Tudor inh
CCOC(=O)c1cc(-c2ccccc2)n(CCC(=O)O)c1C,5%,-6%,16%,-35%,-2%[12.7 µM],-29%
Cc1ccc(Nc2c3c(nc4ccccc24)CCC3)cc1F,5%,.,32%,-27%,-25%[59 µM],-24%
CCN(CC)CCOC(c1ccccc1)c1ccc(C)cc1 (stereo not given),10%,-14%,13%,-9%,-34%[59 µM],-8%
CN(C)c1ccc(N2C(=O)CC(Sc3ccccc3C(=O)O)C2=O)cc1 (stereo not given),-12%,-15%,25%,?,1.4µM*,?
O=C(O)[C@@H]1CCCN1,1%,.,.,.,0%[59 µM],.
CCOC(=O)C1=CC[C@@H](c2ccccc2)N(S(=O)(=O)c2ccc(C)cc2)[C@@H]1C#N,.,15µM*,.,.,.,.
COc1ccccc1NS(=O)(=O)c1ccc2oc(N)nc2c1,0%,?,-9%,2%,25µM*,-8%
CSc1cccc(NC(=O)CCCOc2ccc(Cl)cc2Cl)c1,6%,0%,92%,17%,26%,30%
CCN(CC)CCCn1c(=S)[nH]c2cc(Cl)ccc2c1=O,3%,?,42%,9%,?,-24%
CC1(C)C(=O)OC(/C=C\c2cccc([N+](=O)[O-])c2)C(C)(C)C1=O (stereo not given),-17%,-7%,-1%,-26%,0%,-9%
O=C(NNC(=O)c1ccc(S(=O)(=O)N2CCCC2)cc1)c1ccc(Br)cc1,-17%,-3%,25%,7%,-31%,-3%
COc1ccc(NC(=O)Cc2nnc(SCC(=O)Nc3ccccc3)n2C)cc1,-4%,-7%,19%,-1%,4%,-4%
O=C(NCCc1ccc(Cl)cc1)Nc1ccc(F)cc1,-12%,24µM*,-16%,-5%,26%,-17%[11.4 µM]
CN1C[C@@H]2C[C@H]1CN2c1cc2c(cc1F)c(=O)c(C(=O)O)cn2C1CC1,0%,.,.,.,17%[59 µM],.
O=C(NCc1ccc(F)cc1)c1ccc(N2CCc3ccccc32)c([N+](=O)[O-])c1,?,-13%,50µM*,7.1µM*,25µM*,18µM*
Cc1nc2c3ccccc3n(Cc3ccccc3F)c2s1,45µM*,-8%,18%,?,?,9%
CC(=Nc1ccccc1O)c1sc2ccccc2c1O,-14%,11%,8%,?,?,?
Cc1ccc(OCCCCN2CCCCC2)cc1,-17%,-6%,31%,-30%,-3%[59 µM],-7%
CCc1ccc(NC(=S)N(Cc2ccc(Cl)cc2)Cc2ccc(C(=O)O)cc2)cc1,-24%,24µM*,-17%,-13%,-36%,-30%

# High-throughput results deposited in PubChem BioAssay by National Center for Advancing Translational Sciences (NCATS).
